# From PubChem BioAssay (EPA / NIEHS)
# Some structures have more than one record in an assay (separate samples or runs), and their calls can disagree. Active and inactive are the calls of the source. Rule for the calls: active = hit-call score of the fitted dose curve at least 0.9, where 1 is the maximum; inactive = score below 0.9.
# Read-out: TIMP metallopeptidase inhibitor 1 (TIMP1), TIMP1 (gene 7076)
# Assay: BSK_MyoF_TIMP1: BioMAP Diversity Plus: MyoF Assay for TIMP metallopeptidase inhibitor 1 (TIMP1) Biomarker Activity (AID 2284269)
# Details: primary human lung fibroblasts
# Method: BSK_MyoF is a cell-based, multiplexed-readout assay that uses lung fibroblasts, […], with measurements taken at 24 hours after chemical dosing in a microplate: 96-well plate.BSK_MyoF_TIMP1 is an assay component measured in the BSK_MyoF assay. It measures TIMP-1 antibody related to regulation of gene expression using ELISA technology.Data from the assay component BSK_MyoF_TIMP1 was analyzed at the endpoint, BSK_MyoF_TIMP1, in the positive analysis fitting direction relative to DMSO as the negative control and baseline of activity. Using a type of binding reporter, gain or loss-of-signal activity can be used to understand protein changes. To generalize the intended target to other relatable targets, this assay endpoint is annotated to the 'protease' intended target family, where the subfamily is 'matrix metalloproteinase'.
# The levels of cell surface (or secreted, indicated by the prefix "s") biomarker endpoints were measured by ELISA. Overt cytotoxicity to cells in confluent adherent cultures (all systems other than the BT system) was assessed by measuring total protein levels using sulforhodamine B (SRB) staining in parallel cultures at the time of biomarker measurements, indicated as SRB endpoints. For proliferation assays for adherent cell types, individual cell types are cultured at sub-confluence and relative cell numbers quantified by SRB staining at time points optimized for each system (48 h: 3C and CASM3C systems; 72 h: BT and HDF3CGF systems; 96 h: SAg system). SRB was performed by staining cells with 0.1% SRB after fixation with 10% TCA and reading wells at 560 nm.Viability and proliferation of PBMC (T cells) was quantified by Alamar Blue reduction for the SAg and BT systems. For PBMC viability (referred to as PBMC Cytotoxicity within the assay endpoint names), cells were plated (75,000/well in a 96-well plate) and then chemical samples added for 1 h before addition of activators, SEB and TSST-1 (20 ng/mL final concentration each). Cells were incubated for 90 h. Then, Alamar Blue (20 uL/well) (Invitrogen, Cat DAL1100) was added for 6 h, and the plates were read with a fluorescence microplate reader at 546/580 nm (excitation/emission). For PBMC proliferation, cells were plated and activated as above but incubated for only 16 h prior to addition of Alamar Blue. Plates were read after 6 h.
Structure (SMILES),outcome,AC50
Oc1cc(Cl)ccc1Cl,inactive,–
COCC(=O)N(c1c(C)cccc1C)N1CCOC1=O,inactive,–
O=c1c2ccccc2c(=O)c2c1cc(Cl)c1[nH]c3c([nH]c12)c(Cl)cc1c(=O)c2ccccc2c(=O)c13,inactive,–
O=S(=O)(c1ccccc1)c1ccccc1,inactive,–
COC(C)(C)CCC[C@H](C)C/C=C/C(C)=C/C(=O)OC(C)C,inactive,–
O=C1C=CC(=O)C=C1,inactive,30.3 µM (active)
Cc1ccc(OP(=O)(Oc2ccc(C)cc2)Oc2ccc(C)cc2)cc1 (tested in a mixture with another compound),inactive,–
CC(C)CCCCCCCOP(=O)(Oc1ccccc1)Oc1ccccc1,–,20 µM (active)
c1ccc(Nc2ccc3ccccc3c2)cc1,–,34.4 µM (active)
CC(C)COP(=O)(OCC(C)C)OCC(C)C,inactive,–
CCCOC(=O)c1ccccc1C(=O)OCCC,inactive,–
CC(=O)/C=C/c1ccccc1,inactive,–
CC(C)(C)C(=O)CCl,inactive,–
CC(C)CCCCCCCOC(=O)c1ccccc1C(=O)OCCCCCCCC(C)C,inactive,–
CCc1cc(C)cc(CC)c1-c1c(OC(=O)C(C)(C)C)n2n(c1=O)CCOCC2,inactive,–
CCCCCCCCCCCC#N,–,31.4 µM (active)
Clc1ccc(-c2ccccc2)cc1,inactive,–
O=C1C(Cl)=C(Cl)C(=O)C(Cl)=C1Cl,–,28 µM (active)
O=c1[nH]c(Cl)c(Cl)cc1Cl,inactive,–
CC(C)(c1cc(Cl)c(O)c(Cl)c1)c1cc(Cl)c(O)c(Cl)c1,–,9.55 µM (active)
C=CC(=O)OCC(CC)CCCC (stereo unspecified),inactive,–
CC(C)(C)C(O)C(Oc1ccc(-c2ccccc2)cc1)n1cncn1 (stereo unspecified),–,17.1 µM (active)
Nc1ccc(-c2ccc(N)c(N)c2)cc1N,inactive,–
C=CCN(CC=C)C(=O)C(Cl)Cl,inactive,–
CC1(C)[C@H](C(=O)O[C@H](C#N)c2cccc(Oc3ccccc3)c2)[C@@H]1C=C(Br)Br,inactive,–
O=P1(NCCCl)OCCCN1CCCl (stereo unspecified),inactive,–
O=C(O)CCCc1ccc(N(CCCl)CCCl)cc1,inactive,–
CNC(=O)Oc1cc(C)c(SC)c(C)c1,inactive,–
CCC(C)c1cc([N+](=O)[O-])cc([N+](=O)[O-])c1OC(=O)C=C(C)C (stereo unspecified),–,13.5 µM (active)
O=[N+]([O-])C=Cc1ccccc1,–,13.2 µM (active)
